Only some compounds are listed: those with a hit (about 3.5% of all), similar ones and a draw of the others.
TEAD-YAP inh: TEAD-YAP interaction inhibition. HEK-TIYL cells, TEAD-Gal4/YAP UAS-luciferase luminescence. inhibition, % at 9.12 µM. 640,000 tested, 1.4% active; in the data active = inhibition above about 32%;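 note: 0% = median of test compound wells and 100% = reference inhibitor wells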
MITF inh: human MITF inhibition, primary screen. O75030. AlphaScreen MITF homodimerization, bead proximity signal. inhibition, % at 2.6 µM. 650,000 tested, 0.91% active. AID 1259374; in the data active = inhibition above about 50%;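 note: 0% = vehicle wells with protein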
FBW7 activator: human FBW7 E3 ligase activation, primary screen; Q969H0; AlphaScreen FBW7–phospho-cyclin E peptide binding, activator screen; normalized activity (activation), % at 26.1 µM; 650,000 tested, 0.13% active; in the data active = normalized activity above about 1.9%;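 note: purified mutant Fbw7 with reduced substrate affinity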
GPR151 ag: human GPR151 activation | Q8TDV0 | PathHunter beta-arrestin GPR151 cells, luminescence | activation, % at 11.2 µM | 650,000 tested, 1% active | AID 1508602; in the data active = activation above about 4.9%;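 note: 0% = median of compound wells and 100% = cells with positive control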
Target sequence (Q8TDV0 whole entry, looked up): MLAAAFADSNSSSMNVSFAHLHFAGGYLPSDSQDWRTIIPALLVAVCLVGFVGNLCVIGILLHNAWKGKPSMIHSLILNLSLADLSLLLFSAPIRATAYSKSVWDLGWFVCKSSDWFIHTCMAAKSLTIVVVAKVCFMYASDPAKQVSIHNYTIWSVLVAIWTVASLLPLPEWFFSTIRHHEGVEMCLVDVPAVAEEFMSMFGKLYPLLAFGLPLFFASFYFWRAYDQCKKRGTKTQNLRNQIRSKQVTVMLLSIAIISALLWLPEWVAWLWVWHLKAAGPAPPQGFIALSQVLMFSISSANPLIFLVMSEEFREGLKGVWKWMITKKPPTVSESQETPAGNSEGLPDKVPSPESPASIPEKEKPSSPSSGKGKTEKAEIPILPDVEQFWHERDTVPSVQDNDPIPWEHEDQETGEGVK
MITF confirm: human MITF inhibition, confirmation; shares compounds with MITF inh; AlphaScreen MITF homodimerization, biotin/His-MITF beads; inhibition, % at 2.6 µM; 4,700 tested, 16% active; AID 1259372;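 active = inhibition above a cutoff derived from the DMSO control wells, cut at about 28% in these data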;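 note: 0% = MITF dimer wells with DMSO only; inhibitors lower the bead chemiluminescence by keeping MITF from dimerizing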
AS interf DR: AlphaScreen optical interference, dose response counter-screen; AID 1259373; AlphaScreen optical interference counterscreen, cell-free; 480 tested, 6% active; IC50, µM; shares compounds with MITF inh; call rule not given here
AS interf ctr: counter-screen: compounds optically interfering with AlphaScreen; shares compounds with MITF inh; 4,700 tested, 7.6% active; LysRS AlphaScreen counterscreen, signal interference, triplicate; inhibition, % at 2.6 µM;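 active = inhibition above a cutoff derived from the DMSO control wells, cut at about 30% in these data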
Numbers without * were called inactive; . = no result shown.

SMILES | TEAD-YAP inh | MITF inh | FBW7 activator | GPR151 ag | MITF confirm | AS interf ctr | others
CCCSC1=C(C#N)C(c2ccccc2OCC)C(C#N)C(=O)N1 (stereo not drawn) | 0 | -5 | 0 | 1 | . | .
CCN1CCN(CCOc2ccc(Br)cc2C)CC1 | -4 | 57* | 0 | -1 | 17 | 9
O=C(C1CCC1)N1CCC(Cn2cnc3ccccc32)CC1 | 2 | 52* | 0 | 3 | 6 | 9
Cc1ccc(CN(Cc2cccnc2)C(=S)Nc2ccc(Cl)cc2)cc1 | -5 | -8 | 0 | 1 | . | .
N#Cc1cc(-c2cccs2)no1 | -14 | 6 | 0 | 4 | . | .
COc1ccc(OC)c(CN2CCN(S(=O)(=O)c3ccc(F)cc3)CC2)c1 | 5 | 58* | 1 | -1 | 12 | 18
COc1cc([N+](=O)[O-])ccc1NC(=O)c1ccco1 | -7 | 12 | 0 | -1 | . | .
CN(C)c1ccc(C(=O)n2nnc3ccccc32)cc1 | 0 | 61* | 0 | 0 | 2 | 9
CN(Cc1ccccc1)Cc1ccccn1 | -4 | 54* | 0 | 1 | 2 | 3
O=C(CSc1nnc2ccccn12)Nc1ccccc1C(F)(F)F | 4 | -9 | 0 | 0 | . | .
COc1ccc2nc(NC(=O)c3sc4ncn(CC(=O)N5CC(C)CC(C)C5)c(=O)c4c3C)sc2c1 (stereo not drawn) | -3 | 3 | 0 | 2 | . | .
O=C(c1cccnc1)N1CCN(Cc2cccc(F)c2)CC1 | 10 | 75* | 0 | -1 | 15 | 12
O=C(Nc1nnc(-c2ccncc2)s1)c1ccco1 | 0 | -1 | 0 | -1 | . | .
O=C(c1ccco1)N1CCN(Cc2ccccc2C(F)(F)F)CC1 | -4 | 66* | 0 | 0 | 8 | 12
CC(C)C[C@H]1C(=O)N2CCN(C(=O)NC3CCCCC3)C[C@@H]2C(=O)N1C | 1 | 70* | 0 | -1 | 71* | -10 | AS interf DR=>6.5
Cc1ccc(/C=C/C(=O)Nc2ccccc2Cl)o1 | -44 | 52* | 0 | -1 | 24 | 26
O=C(CSc1nnc2ccc(-c3cccnc3)nn12)N1CCCC1 | -9 | -2 | 0 | -1 | . | .
COc1ccc(NC(=O)COc2ccc(/C=N/n3c(C)nnc3C)cc2OC)cc1 | -5 | 9 | 0 | 1 | . | .
O=C(O)c1cccc(N2C(=O)CC(Nc3ccc(N4CCOCC4)cc3)C2=O)c1 (stereo not drawn) | -5 | 70* | 0 | -2 | 69* | 4 | AS interf DR=>6.6
CCCCc1nc2ccccc2c(NC(=O)CNC2CCCCC2)c1CCC | 9 | 66* | 0 | -1 | 1 | 5
CC(=O)N(C)c1ccc(OCC(O)CN2CCN(c3ccccn3)CC2)cc1 (stereo not drawn) | -1 | 65* | 0 | -1 | 6 | 13
COc1ccc(CNCCC2CCC(=O)N2CCc2ccccc2)cc1 (stereo not drawn) | -1 | -1 | 0 | -1 | . | .
CC(Sc1nc(-c2ccccc2)cc(C(F)(F)F)n1)C(N)=O (stereo not drawn) | 13 | 54* | 1 | 1 | 1 | 2
COc1ccc(OCCNCc2ccco2)cc1 | 0 | 52* | 0 | 2 | -18 | -2
Cc1cn2c3c(=O)n(C)c(=O)n(C)c3nc2n1CCc1ccccc1 | 10 | 55* | 0 | -1 | -4 | 16
SMILES | TEAD-YAP inh | MITF inh | FBW7 activator | GPR151 ag | MITF confirm | AS interf ctr | others
CS(=O)(=O)N(CC(=O)N1CCN(c2ccc(F)cc2)CC1)Cc1ccc(Cl)cc1 | 4 | -6 | 0 | 2 | . | .
Cc1ccc(NC(=S)N(CCCN2CCCC2)Cc2ccco2)cc1 | -1 | -2 | 0 | -1 | . | .
CC(=O)C1=C(c2ccccc2)N(C(C)=O)n2cnnc2S1 | 16 | -5 | 0 | 1 | . | .
CN(C(=O)CCN1C(=O)c2ccccc2C1=O)C1CCCCC1 | 7 | 1 | 0 | 0 | . | .
Cn1c(=O)c2c(nc(SCc3nc(N)nc(N4CCOCC4)n3)n2Cc2ccccc2Cl)n(C)c1=O | -14 | 12 | 0 | 0 | . | .
CC(=O)Oc1ccc(N2C(=O)C3C4C=CC(C4=C(C)C)C3C2=O)cc1 (stereo not drawn) | 3 | 14 | 0 | 0 | . | .
CCS(=O)(=O)N1CCN(Cc2ccccc2OC)CC1 | 3 | 58* | 0 | -1 | 7 | 11
Cc1ccc(C(C)C)cc1OCCNC(C)C | 6 | 89* | 1 | -2 | 1 | 4
COc1ccc(-c2cnc(N3CCCCC3)nc2)cc1 | 9 | -14 | 0 | -4 | . | .
CCc1ccc(NC2=C(Cl)C(=O)N(c3ccccc3OC)C2=O)cc1 | 21 | 25 | 0 | 3 | . | .
COc1ccc(OC)c(-n2c(CNC(=O)c3cccs3)nnc2SCC(=O)Nc2cccc(C)c2)c1 | 11 | 62* | 0 | 0 | -10 | -7
CCS(=O)(=O)N1CCN(Cc2nc3ccc(OC)cc3[nH]2)CC1 | -7 | 62* | -1 | -2 | 14 | 22
CCCN(CCC)S(=O)(=O)c1ccc(C(=O)Nc2sc3c(c2C(N)=O)CCN(CC)C3)cc1 | 0 | 71* | 0 | 1 | -2 | -4
COc1ccccc1NC(=O)CN1CCN(Cc2nc3ccccc3n2C)CC1 | -8 | 67* | -1 | -1 | 9 | 14
Cc1cc(C(F)(F)F)c(C#N)c(SCC(=O)Nc2ccc(F)cc2)n1 | -12 | 4 | 0 | 0 | . | .
COc1ccc(OCC(O)CN2CCCC2)cc1 (stereo not drawn) | -5 | 55* | 0 | 1 | 6 | 7
Cc1cc(S(=O)(=O)n2ccnc2C)c(C)cc1Br | 3 | 5 | 0 | 0 | . | .
COC1(OC)N=C(N)C2(C#N)C(c3ccc(F)cc3)C12C#N (stereo not drawn) | -12 | 55* | 0 | 0 | -2 | -4
Oc1ccc(-c2cn3ccccc3n2)cc1O | -31 | 9 | 0 | -5 | . | .
COc1cc2c(cc1OC)C(c1cc3cc4c(cc3[nH]c1=O)OCO4)N(C(=O)C1CC1)CC2 (stereo not drawn) | 6 | 67* | 0 | 0 | 4 | 11
COCCNC(=O)N1CCN(Cc2nc3ccccc3n2C)CC1 | 5 | 78* | 0 | 0 | 8 | 20
OC(COC1CCCc2ccccc21)CN1CCN(Cc2ccc3c(c2)OCO3)CC1 (stereo not drawn) | -5 | 80* | 0 | 1 | 12 | 10
NC(=O)CSc1nc2ccccc2n1CC(=O)N1CCOCC1 | -6 | 62* | 0 | 2 | 13 | 14
Cc1ccc(-n2nc3c(c2NC(=O)COc2ccc4ccccc4c2)CSC3)c(C)c1 | -19 | -2 | 0 | -1 | . | .
COc1cc(CN2CCN(CC=C(C)C)C(CCO)C2)cc(OC)c1OC (stereo not drawn) | 5 | 10 | 0 | 0 | . | .
CS(=O)(=O)c1cncnc1C1CCCN(C(=O)N2CCCC2)C1 (stereo not drawn) | -11 | 6 | 0 | -1 | . | .
O=C(CN1CCOCC1)N/N=C/c1cn(Cc2ccccc2Cl)c2ccccc12 | 16 | 11 | 0 | 0 | . | .
O=C(CN1CCN(Cc2nc(-c3cccs3)cs2)CC1)N1CCc2ccccc21 | -4 | 58* | 0 | -1 | -8 | 2
O=C(NCCN1CCOCC1)c1cn(-c2ccc(F)cc2F)c(=O)c2ccccc12 | 14 | 6 | 0 | 1 | . | .
CC1=NN2C(=N)/C(=C\c3ccc(SCc4ccco4)o3)C(=O)N=C2S1 | 12 | 12 | 0 | 0 | . | .
